# Results as given in PubChem BioAssay (Tox21).
# Values joined by “and” are separate entries in the source; they are usually repeats but may differ in a detail not shown here. Equal entries are not always repeated. Inconclusive results are not listed. A call without a number means that no potency is given here. More than one record can exist for a structure, and the calls need not agree. Active and inactive are the calls of the source. Unless noted, the call rests on the fitted dose curve; in most records, active means well fitted curve in the direction sought with a large enough effect in the repeat runs; inconclusive means weak or mixed curves; inactive means no such curve, though single readings can be large; an effect the other way counts as inactive or inconclusive.
# Assays:
# [1] = target: Retinoic acid receptor RXR-alpha (Homo sapiens) (UniProt P19793); test: qHTS assay to identify small molecule agonists of the RXR signaling pathway (AID 1159527; calls by dose curve; further: nearly all actives have a fitted effect of over 35% in size; further: potency means the concentration at half of the fitted maximal effect)
# Sequence of Retinoic acid receptor RXR-alpha (Homo sapiens) (P19793 whole entry, looked up): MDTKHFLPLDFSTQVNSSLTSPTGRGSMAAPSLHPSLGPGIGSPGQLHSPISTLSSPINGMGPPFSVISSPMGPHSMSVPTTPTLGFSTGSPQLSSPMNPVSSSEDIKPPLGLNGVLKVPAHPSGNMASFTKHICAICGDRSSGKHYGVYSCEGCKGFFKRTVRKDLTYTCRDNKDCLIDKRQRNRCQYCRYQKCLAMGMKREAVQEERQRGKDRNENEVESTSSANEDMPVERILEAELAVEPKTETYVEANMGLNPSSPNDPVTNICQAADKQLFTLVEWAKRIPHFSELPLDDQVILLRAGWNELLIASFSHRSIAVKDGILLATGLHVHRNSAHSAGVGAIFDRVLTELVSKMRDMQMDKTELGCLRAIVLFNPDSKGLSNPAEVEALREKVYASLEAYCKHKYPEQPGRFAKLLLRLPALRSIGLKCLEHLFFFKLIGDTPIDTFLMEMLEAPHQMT
# How it was run: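 Agonist mode; 9-cis retinoic acid positive control. HEK 293T UAS-bla reporter cells, 2% charcoal-stripped FBS, 16 hr compound exposure at 37 C/5% CO2. LiveBLAzer B/G FRET substrate 2 hr RT; ex 405, em 460/530 nm.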
# [2] = qHTS assay to identify small molecule agonists of the RXR signaling pathway - cell viability counter screen (AID 1159529); further: nearly all actives have a fitted effect of over 50% in size; further: potency means the concentration at half of the fitted maximal effect
# How it was run: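 Luminescence from CellTiter-Glo (30 min, RT) measured viability in the same wells as the beta-lactamase reporter readout. Cells: GeneBLAzer RXR-alpha HEK 293T, 2% charcoal-stripped FBS. Compound exposure 16 hr, 37 C.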
# [3] = qHTS assay to identify small molecule antagonists of the retinoid acid receptor (RAR) signaling pathway - cell viability counter screen (AID 1159551); further: nearly all actives have a fitted effect of over 35% in size; further: potency means the concentration at half of the fitted maximal effect
# How it was run: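 Cytotoxicity counter screen in C3RL4 cells: 6 h compound exposure with 1 uM retinol (final), viability from cellular ATP by luminescence.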
# [4] = qHTS assay to identify small molecule antagonists of the retinoic acid receptor (RAR) signaling pathway (AID 1159552; further: nearly all actives have a fitted effect of over 50% in size)
# How it was run: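 Luminescence from a RARE luciferase reporter in C3RL4 cells served as read-out. Cells received compounds together with 1 uM final retinol and incubated 6 hr at 37 C before detection reagent was added for 30 min at room temperature.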
# [5] = qHTS assay to identify small molecule agonists of the retinoic acid receptor (RAR) signaling pathway (AID 1159553); further: potency means the concentration at half of the fitted maximal effect
# How it was run: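 Agonist activity was scored in C3RL4 cells bearing a retinoic acid response element luciferase construct. Cells were treated with compounds for 6 hr at 37 C, and luciferase signal was measured as luminescence.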
# [6] = qHTS assay to identify small molecule antagonists of the estrogen related receptor (ERR) signaling pathway from Tox21 library - cell viability counter screen (AID 1224834); further: nearly all actives have a fitted effect of over 30% in size; further: potency means the concentration at half of the fitted maximal effect
# How it was run: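 Cytotoxicity of test substances is gauged in the same ERR cells used for the antagonist screen, after 17.5 h of compound treatment at 37 C, by CellTiter-Fluor fluorescence measured after 30 min.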
# [7] = target: Luciferin 4-monooxygenase (Photinus pyralis) (UniProt P08659); test: qHTS assay to identify small molecule inhibitors of firefly luciferase (AID 1224835); further: nearly all actives have a fitted effect of over 25% in size; further: potency means the concentration at half of the fitted maximal effect
# Sequence of Luciferin 4-monooxygenase (Photinus pyralis) (P08659 whole entry, looked up): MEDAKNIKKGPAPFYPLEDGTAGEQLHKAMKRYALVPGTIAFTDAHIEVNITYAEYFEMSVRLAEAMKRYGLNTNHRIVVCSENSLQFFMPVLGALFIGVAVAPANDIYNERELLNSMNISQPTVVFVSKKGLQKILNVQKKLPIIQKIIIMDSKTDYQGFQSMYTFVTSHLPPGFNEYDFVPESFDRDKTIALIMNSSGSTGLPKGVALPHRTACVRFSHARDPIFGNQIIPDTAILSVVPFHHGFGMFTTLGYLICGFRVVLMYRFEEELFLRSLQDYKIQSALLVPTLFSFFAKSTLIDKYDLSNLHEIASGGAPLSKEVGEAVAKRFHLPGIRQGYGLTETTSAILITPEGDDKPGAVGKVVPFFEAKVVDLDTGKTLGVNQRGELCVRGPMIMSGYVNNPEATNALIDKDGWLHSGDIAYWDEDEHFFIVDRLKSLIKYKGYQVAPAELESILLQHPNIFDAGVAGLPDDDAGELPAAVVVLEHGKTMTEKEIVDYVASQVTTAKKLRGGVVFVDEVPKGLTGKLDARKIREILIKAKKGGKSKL
# How it was run: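 Quantitative HTS format; KM concentrations of both substrates. Purified P. pyralis FLuc activity quantified from luminescence images.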
# [8] = qHTS assay to identify small molecule agonists of the constitutive androstane receptor (CAR) signaling pathway - cell viability counter screen (AID 1224836); further: nearly all actives have a fitted effect of over 45% in size; further: potency means the concentration at half of the fitted maximal effect
# How it was run: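 Viability read-out: CellTiter-Fluor fluorescence after 23 h compound exposure at 37 C/5% CO2 in double-stable HepG2-CYP2B6-hCAR cells, with PK11195 present at 0.75 uM final; compounds tested in 15-point titration.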
# [9] = target: Nuclear receptor subfamily 1 group I member 3 (Homo sapiens) (UniProt Q14994); test: qHTS assay to identify small molecule antagonists of the constitutive androstane receptor (CAR) signaling pathway (AID 1224838); further: nearly all actives have a fitted effect of over 40% in size; further: potency means the concentration at half of the fitted maximal effect
# Sequence of Nuclear receptor subfamily 1 group I member 3 (Homo sapiens) (Q14994 whole entry, looked up): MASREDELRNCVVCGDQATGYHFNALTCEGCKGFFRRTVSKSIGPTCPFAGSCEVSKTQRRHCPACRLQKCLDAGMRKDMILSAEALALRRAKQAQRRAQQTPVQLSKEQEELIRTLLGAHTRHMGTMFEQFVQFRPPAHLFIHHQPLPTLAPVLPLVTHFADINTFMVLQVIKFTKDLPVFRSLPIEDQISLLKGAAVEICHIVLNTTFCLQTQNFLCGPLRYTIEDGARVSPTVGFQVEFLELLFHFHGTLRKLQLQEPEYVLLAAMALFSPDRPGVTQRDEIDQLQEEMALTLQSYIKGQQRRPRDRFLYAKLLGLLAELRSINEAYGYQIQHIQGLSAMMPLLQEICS
# How it was run: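 Compounds were titrated across 15 concentrations onto HepG2 cells double-stably expressing hCAR and a CYP2B6-2.2kb reporter, together with 50 nM CITCO (final). After 24 h at 37 C, luciferase activity was measured by luminescence.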
# [10] = target: Nuclear receptor subfamily 1 group I member 3 (Homo sapiens) (UniProt Q14994); test: qHTS assay to identify small molecule agonists of the constitutive androstane receptor (CAR) signaling pathway (AID 1224839); further: nearly all actives have a fitted effect of over 15% in size; further: potency means the concentration at half of the fitted maximal effect
# How it was run: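 Luminescence read-out (ONE-Glo, 30 min, room temperature) from double-stable HepG2-CYP2B6-hCAR cells exposed 24 h to 15-point compound series in presence of 0.75 uM PK11195 final.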
# [11] = qHTS assay to identify small molecule antagonists of the constitutive androstane receptor (CAR) signaling pathway - cell viability counter screen (AID 1224837); further: series mostly up to about 92 µM; nearly all actives have a fitted effect of over 45% in size
# How it was run: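 Multiplexed cytotoxicity read-out for the CAR antagonist screen: double-stable HepG2-CYP2B6-hCAR cells co-treated with 50 nM CITCO (final) and compound over 15 concentrations, incubated 23 hr, then assessed by CellTiter-Fluor fluorescence.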
# [12] = qHTS assay to identify small molecule antagonists of the estrogen related receptor signaling pathway with the pleiotropic PPARgamma coactivator (PGC) from Tox21 10K library - cell viability counter screen (AID 1224840; active means well fitted cell-killing curve with a large enough effect in the repeat runs, not every such curve was filed as active; further: nearly all actives have a fitted effect of over 40% in size; further: potency means the concentration at half of the fitted maximal effect)
# How it was run: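 Step one, plate 2,000 PGC/ERR cells per well; step two, incubate 6 h at 37 C/5% CO2; step three, pin-transfer compounds; step four, incubate 17.5 h; step five, add CellTiter-Fluor and read fluorescence after 30 min.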
# [13] = qHTS assay to identify small molecule antagonists of the estrogen related receptor signaling pathway with the pleiotropic PPARgamma coactivator (PGC) from Tox21 10K library (AID 1224841; call rule not given here; further: actives are mostly falling curves and most rising ones were filed inactive; nearly all actives have a fitted effect of over 50% in size; further: potency means the concentration at half of the fitted maximal effect)
# How it was run: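 Antagonism in this quantitative HTS is taken from loss of luciferase signal in PGC/ERR cells. Cells (2,000/well) are treated with compounds in DMSO after a 6 h settling period and read by One-Glo luminescence after 18 h.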
# [14] = qHTS assay to identify small molecule agonists of the estrogen related receptor signaling pathway with the pleiotropic PPARgamma coactivator (PGC) from Tox21 10K library (AID 1224842); further: nearly all actives have a fitted effect of over 15% in size
# How it was run: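 PGC/ERR reporter cells (NTP line) were seeded 2,000 per well, rested 6 h at 37 C/5% CO2, then pin-dosed with compounds in DMSO for 18 h at 37 C; luciferase read by One-Glo luminescence after 30 min at room temperature.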
# [15] = qHTS assay to identify small molecule antagonists of the estrogen related receptor (ERR) signaling pathway - cell viability counter screen (AID 1224818);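 further: series mostly up to about 46 µM; viability measured after 17.5 h of compound exposure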
# How it was run: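 Cells carrying the ERR pathway reporter were seeded and incubated for 6 hours before compound addition. After a 17.5-hour exposure at 37 C, live-cell protease activity was measured by CellTiter-Fluor fluorescence following 30 minutes of incubation.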
# [16] = qHTS assay to identify small molecule antagonists of the estrogen related receptor (ERR) signaling pathway (AID 1224819;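 further: luminescence from an ERR-driven luciferase reporter measured with One-Glo reagent; series mostly up to about 46 µM; nearly all actives have a fitted effect of over 50% in size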)
# How it was run: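 Compounds dissolved in DMSO were pin-transferred onto ERR cells that had been plated 6 h earlier, and cells were then incubated 18 h at 37 C; signal was luciferase luminescence via One-Glo.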
# [17] = qHTS assay to identify small molecule agonists of the estrogen related receptor (ERR) signaling pathway (AID 1224820)
# How it was run: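 Quantitative HTS of the LOPAC library used NTP ERR reporter cells treated 18 h at 37 C. Signal is luminescence after One-Glo addition and a 30 min room-temperature incubation.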
# [18] = tested on: estrogen-related receptor alpha (ERRalpha) with PGC-1alpha coactivator, human; test: qHTS assay to identify small molecule antagonists of the estrogen related receptor signaling pathway with the pleiotropic PPARgamma coactivator (PGC) (AID 1224821; calls by dose curve)
# How it was run: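 Quantitative HTS for antagonism: PGC/ERR cells received compounds after 6 h attachment and were incubated 18 h at 37 C, with luminescence (One-Glo) as the endpoint.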
# [19] = qHTS assay to identify small molecule antagonists of the estrogen related receptor signaling pathway with the pleiotropic PPARgamma coactivator (PGC) cell viability counter screen (AID 1224822;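 further: series mostly up to about 46 µM; viability read after 17.5 h compound exposure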)
# How it was run: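 Seed PGC/ERR cells (2,000/well); incubate 6 h at 37 C/5% CO2; pin-transfer compounds in DMSO; incubate 17.5 h at 37 C; add CellTiter-Fluor; after 30 min read fluorescence.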
# [20] = qHTS assay to identify small molecule agonists of the estrogen related receptor signaling pathway with the pleiotropic PPARgamma coactivator (PGC) (AID 1224823)
# How it was run: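 Cell-based luciferase assay in the NTP-supplied PGC/ERR line, 2,000 cells/well; 18 h compound exposure at 37 C, luminescence after One-Glo.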
Compound,Potency [1],Potency [2],Potency [3],Potency [4],Potency [5],Potency [6],Potency [7],Potency [8],Potency [9],Potency [10],Potency [11],Potency [12],Potency [13],Potency [14],outcome [15],Potency [16],outcome [17],outcome [18],Potency [19],outcome [20]
CC(=O)C(=O)O,inactive,inactive,inactive,inactive,inactive,inactive,inactive,inactive,inactive,inactive,–,–,–,–,–,–,–,–,–,–
Cc1cc(C)nc(NS(=O)(=O)c2ccc(N)cc2)n1,14 µM (active) and inactive,inactive,inactive,inactive,inactive,inactive,–,inactive,inactive,inactive,inactive,–,–,–,–,–,–,–,–,–
CC12CCC(CC1)C(C)(C)O2,inactive,inactive,inactive,inactive,inactive,inactive,–,inactive,–,–,–,–,–,–,–,–,–,–,–,–
Nc1c(N=Nc2ccc(-c3ccc(N=Nc4cc(S(=O)(=O)O)c5ccccc5c4N)cc3)cc2)cc(S(=O)(=O)O)c2ccccc12,inactive,inactive,17.2 µM (active),inactive,inactive,21.7 µM (active),–,27.3 µM (active),27.3 µM (active),inactive,–,21.7 µM (active),21.7 µM (active),inactive,–,–,–,–,–,–
COc1ccc(C(Cl)=C(c2ccc(OC)cc2)c2ccc(OC)cc2)cc1,inactive,inactive,inactive,inactive,inactive,inactive,–,inactive,inactive,inactive,inactive,–,27.2 µM (active) and 30.6 µM (active) and 23.7 µM (active),inactive,–,–,–,–,–,–
Cn1c(=O)c2c(ncn2C)n(C)c1=O,inactive,inactive,inactive,inactive,inactive,55.1 µM (active) and inactive,–,–,inactive,inactive,–,inactive,–,inactive,inactive,inactive,inactive,inactive,inactive,inactive
NC1CCCCC1,inactive,inactive,inactive,inactive,inactive,inactive,–,inactive,inactive,inactive,–,inactive,–,–,–,–,–,–,–,–
CCCCOC(=O)c1ccc(O)cc1,inactive,inactive,inactive,inactive,27.3 µM (active),inactive,80.7 µM (active) and 63.3 µM (active) and inactive,inactive,inactive,55.1 µM (active) and 30.6 µM (active) and inactive,–,–,–,–,–,–,–,–,–,–
CCCCCCc1ccc(O)cc1O,inactive,49.1 µM (active) and 54.9 µM (active),inactive,inactive,inactive,61.3 µM (active),–,inactive,inactive,inactive,–,inactive,inactive,inactive,–,–,–,–,–,–
Cc1c(C(=O)O)c(O)cc2c1C(=O)c1c(O)c([C@@H]3O[C@H](CO)[C@@H](O)[C@H](O)[C@H]3O)c(O)c(O)c1C2=O,inactive,inactive,33.5 µM (active) and 48.6 µM (active),inactive,inactive,33.5 µM (active) and 27.3 µM (active),34.7 µM (active) and 35.6 µM (active) and 17.4 µM (active),–,–,–,–,inactive,–,–,–,–,–,–,–,–
CCCc1cc(=O)[nH]c(=S)[nH]1,inactive,inactive,inactive,inactive,inactive,inactive,–,inactive,inactive,inactive,inactive,inactive,–,–,–,–,–,–,–,–
O=C(O)CC(O)C(=O)O (stereo not given),inactive,inactive,inactive,inactive,inactive,inactive,inactive,inactive,inactive,inactive,–,–,–,–,–,–,–,–,–,–
Nc1c2c(nc3ccccc13)CCCC2,inactive,inactive,inactive,inactive,inactive,inactive,inactive,inactive,54.5 µM (active) and 43.3 µM (active) and inactive,inactive,inactive,–,inactive,inactive,inactive,inactive,inactive,inactive,inactive,inactive
COc1ccc(CN(CCN(C)C)c2ccccn2)cc1,inactive,40.2 µM (active) and inactive,inactive,inactive,inactive,–,inactive,inactive,–,–,–,–,–,–,inactive,–,–,–,inactive,–
CN(C)CCOC(C)(c1ccccc1)c1ccccn1 (stereo not given),inactive,inactive,inactive,inactive,inactive,inactive,–,inactive,inactive,inactive,–,–,inactive,inactive,inactive,inactive,inactive,inactive,inactive,inactive
O=S1(=O)OC(c2ccc(O)cc2)(c2ccc(O)cc2)c2ccccc21,inactive,inactive,inactive,inactive,inactive,27.3 µM (active) and 18.8 µM (active),–,30.6 µM (active) and 27.3 µM (active) and 33.5 µM (active),inactive,inactive,–,30.6 µM (active) and 27.3 µM (active) and 21.1 µM (active),54.5 µM (active) and 61.1 µM (active) and inactive,inactive,–,–,–,–,–,–
CC1(C)O[C@@H]2C[C@H]3[C@@H]4CCC5=CC(=O)C=C[C@]5(C)[C@@]4(F)[C@@H](O)C[C@]3(C)[C@]2(C(=O)CO)O1,inactive,inactive,inactive,inactive,inactive,inactive,–,inactive,–,–,–,inactive,inactive,inactive,–,–,–,–,–,–
